Experiment [1] deals with Human papillomavirus type 1a protein E7 (residues 44-93). As to the kind of experiment: HPV1a E7 fragment binders on microarrays, primary screen, biochemical, small-molecule microarray, residues 44-93, 635 nm fluorescence (AID 1108).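 Also: E7 fragment applied at 1 µg/mL in TBST for 1 h at 4 C; score combines spot fluorescence with its signal to noise ratio.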 The conditions noted are these: small-molecule microarray binding, fluorescence 635 nm; higher = more signal.
Experiment [2] in a line: modulators of HCV replicon luciferase signal, primary screen, HCV replication inhibitor project, Huh7 cells, luciferase reporter (AID 1109).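 Also: huh7 hepatoma cells harbouring a luciferase neomycin HCV replicon reporter; luciferase luminescence as measure of HCV replicon replication; test concentration not given here.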 The conditions noted are these: 48 h, higher = more signal. (In general: A replicon is a self-replicating genome or part of one, used to study replication in cells.)
Experiment [3] concerns the target Left-right determination factor 2 (Homo sapiens) (UniProt O00292). As to the kind of experiment: LEFTY2 binders on small-molecule microarrays, primary screen, biochemical, small-molecule microarray, 635 nm fluorescence scan (AID 1110). The settings on record: LEFTY2 binding, higher = more signal.
Experiment [4] addresses Calmodulin-1 (Homo sapiens) (UniProt P0DP23). As to the kind of experiment: CALM1 binders on microarrays, EGTA buffer, profiling panel, biochemical, small-molecule microarray, Cy5-labelled CALM1 (AID 1111).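 Also: labelled calmodulin applied in Tris saline Tween buffer holding calcium plus EGTA and DTT.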 The conditions noted are these: Cy5-CALM1 binding fluorescence, higher = more signal.
Experiment [5] has the same target. Description: calcium-bound CALM1 binders on microarrays, profiling panel, artefact control for SMM control-protein annotation, biochemical, small-molecule microarray, Cy5-labelled CALM1, plus calcium (AID 1112).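 Also: score merges spot fluorescence with signal to noise from triplicate slides.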 The conditions noted are these: Cy5-CALM1 binding fluorescence, higher = more signal.
A short description of experiment [6]: small-molecule microarray binders of probe aWnt5a, primary screen, biochemical, biotinylated probe, 635/667 nm fluorescence (AID 1113).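 Also: score merges 667 nm fluorescence intensity with signal-to-noise per printed feature.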 The conditions noted are these: higher = more signal.
Experiment [7] can be described thus: small-molecule microarray binders of probe aShh, primary screen, biochemical, biotinylated probe, 635/667 nm fluorescence (AID 1114).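 Also: probe is biotin-labelled aShh protein from a stem cell growth factor screen; measures binding of labelled protein to compounds printed on the slide; score merges feature fluorescence at 667 nm with signal-to-noise.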 The settings on record: higher = more signal.
Experiment [8] in a line: small-molecule microarray binders of probe aNog, primary screen, biochemical, biotinylated probe, 635/667 nm fluorescence (AID 1115).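 Also: probe is biotinylated aNog protein used at 0.15 µg/mL for 1 h at 4 C; z-score combines 667 nm fluorescence of each spot with its signal to noise.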 The settings on record: higher = more signal.
Experiment [9] has as its target Torsin-1A-interacting protein 1 (Homo sapiens) (UniProt Q5JTV8). As to the kind of experiment: LAP1 binders from COS7 cell lysate, primary screen, small-molecule microarray, 635/667 nm fluorescence (AID 1116). The conditions noted are these: COS7-hLAP1 lysate binding, 635 nm fluorescence, higher = more signal.
Experiment [10] concerns the target Alpha-bungarotoxin (Bungarus multicinctus) (UniProt P60615). As to the kind of experiment: alpha-bungarotoxin binders on microarray, profiling panel, artefact control for SMM control protein annotation, biochemical, small-molecule microarray, Alexa647 label, 635/667 nm fluorescence (AID 1117). The conditions noted are these: alpha-BTX-A647 binding fluorescence, higher = more signal.

In a further experiment the target is Albumin (Bos taurus) (UniProt P02769). As to the kind of experiment: bovine serum albumin binders on microarray, profiling panel, artefact control for SMM control protein annotation, biochemical, small-molecule microarray, Alexa647 label, 635/667 nm fluorescence (AID 1118).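 Also: score merges 667 nm emission intensity and signal-to-noise per printed compound spot.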 The settings on record: BSA-A647 binding, fluorescence 635 nm, higher = more signal.
Experiment [11] in a line: small-molecule microarray binders of probe aXIP, primary screen, biochemical, NeuroSMM set, 635/667 nm fluorescence (AID 1119).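 Also: probe is the protein aXip251-270 applied at 1 µg/mL to compound-printed slides; binding of probe to printed compounds measured as 667 nm fluorescence plus signal to noise.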 The conditions noted are these: higher = more signal, called active from +8 up or from −8 down.
The nature of experiment [12]: small-molecule binders of probe aNOTCH3, primary screen, biochemical, small-molecule microarray, 635/667 nm fluorescence (AID 1120).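 Also: probe is a biotin-tagged antibody raised against NOTCH3 rather than NOTCH3 protein; score merges spot fluorescence near 667 nm with spot signal to noise.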 The settings on record: higher = more signal.
Experiment [13] is described as follows: small-molecule binders of probe aNOTCH2, primary screen, biochemical, small-molecule microarray, 635/667 nm fluorescence (AID 1121).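 Also: score merges feature fluorescence read at 667 nm with its signal to noise.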 The conditions noted are these: higher = more signal.
Experiment [14] deals with Carbonic anhydrase 2 (Homo sapiens) (UniProt P00918). As to the kind of experiment: CAII small-molecule binders, profiling panel, biochemical, small-molecule microarray, Alexa647-labelled CAII (AID 1122). The settings on record: CAII-A647 binding fluorescence, higher = more signal.
Experiment [15] in a line: COS7 lysate on small-molecule microarray, probe aHis, 635 nm (AID 1123).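 Also: z-score combines 667nm fluorescence intensity with signal-to-noise per printed compound spot.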 The conditions noted are these: COS7 cell lysate, fluorescence, higher = more signal.
Experiment [16] can be described thus: compound binding in COS7 lysate, probe aLAP1, primary screen, cell lysate, small-molecule microarray (AID 1124).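 Also: lysate comes from COS7 cells expressing LAP1 and is applied at 0.3 µg/mL; score merges spot fluorescence near 667 nm with signal-to-noise over triplicate slides.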 The settings on record: probe aLAP1, fluorescence, higher = more signal.
The test system of another experiment is Sam68 (KHDRBS1). Description: Sam68 small-molecule binders, primary screen, biochemical, small-molecule microarray, 635 nm fluorescence (AID 1125).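 Also: score merges 667 nm channel intensity with signal to noise over triplicate slides.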 The settings on record: small-molecule microarray binding, higher = more signal.
Experiment [17] deals with Chordin-like protein 2 (CHRDL2). As to the kind of experiment: CHRDL2 small-molecule binders, primary screen, biochemical, small-molecule microarray, 635 nm fluorescence (AID 1126).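 Also: printed compound slides probed with Chrdl2 protein at 4 µg/mL for 1 h at 4 C; score merges 667 nm emission intensity with signal to noise over three replicate slides.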 The settings on record: small-molecule microarray binding, fluorescence 635 nm; higher = more signal.
Experiment [18] concerns the target Concanavalin-A (Canavalia ensiformis) (UniProt P02866). As to the kind of experiment: ConA small-molecule binders, primary screen, artefact control for SMM control protein annotation, biochemical, small-molecule microarray, Alexa647 label, 635 nm (AID 1127).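 Also: z combines 667 nm emission intensity with signal-to-noise across three replicate slides.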 The settings on record: ConA-A647 binding fluorescence, higher = more signal.

Structures are written as SMILES. Active and inactive are the calls of the source.

Sequence of Alpha-bungarotoxin (Bungarus multicinctus) (P60615 whole entry, looked up): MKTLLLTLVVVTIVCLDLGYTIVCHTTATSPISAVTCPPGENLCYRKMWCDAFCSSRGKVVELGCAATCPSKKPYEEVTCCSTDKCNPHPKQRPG
Sequence of Concanavalin-A (Canavalia ensiformis) (P02866 whole entry, looked up): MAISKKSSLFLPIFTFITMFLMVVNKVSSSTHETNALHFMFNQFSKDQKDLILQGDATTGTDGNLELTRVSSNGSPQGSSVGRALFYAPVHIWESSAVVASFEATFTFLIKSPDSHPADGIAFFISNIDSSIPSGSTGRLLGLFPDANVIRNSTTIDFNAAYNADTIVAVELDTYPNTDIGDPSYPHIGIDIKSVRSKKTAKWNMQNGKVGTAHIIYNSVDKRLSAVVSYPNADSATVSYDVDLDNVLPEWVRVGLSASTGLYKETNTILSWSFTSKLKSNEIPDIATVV
Sequence of Left-right determination factor 2 (Homo sapiens) (O00292 whole entry, looked up): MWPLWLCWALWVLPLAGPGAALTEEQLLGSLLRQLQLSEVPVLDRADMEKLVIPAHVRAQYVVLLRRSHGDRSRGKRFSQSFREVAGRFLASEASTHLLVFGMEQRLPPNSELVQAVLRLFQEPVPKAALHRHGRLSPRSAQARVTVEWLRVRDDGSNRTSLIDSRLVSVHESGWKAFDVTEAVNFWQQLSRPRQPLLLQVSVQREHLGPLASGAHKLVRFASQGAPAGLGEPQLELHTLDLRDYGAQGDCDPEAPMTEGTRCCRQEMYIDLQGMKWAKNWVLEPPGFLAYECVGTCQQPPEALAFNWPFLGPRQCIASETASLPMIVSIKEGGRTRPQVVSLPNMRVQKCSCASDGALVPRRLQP
Sequence of Torsin-1A-interacting protein 1 (Homo sapiens) (Q5JTV8 whole entry, looked up): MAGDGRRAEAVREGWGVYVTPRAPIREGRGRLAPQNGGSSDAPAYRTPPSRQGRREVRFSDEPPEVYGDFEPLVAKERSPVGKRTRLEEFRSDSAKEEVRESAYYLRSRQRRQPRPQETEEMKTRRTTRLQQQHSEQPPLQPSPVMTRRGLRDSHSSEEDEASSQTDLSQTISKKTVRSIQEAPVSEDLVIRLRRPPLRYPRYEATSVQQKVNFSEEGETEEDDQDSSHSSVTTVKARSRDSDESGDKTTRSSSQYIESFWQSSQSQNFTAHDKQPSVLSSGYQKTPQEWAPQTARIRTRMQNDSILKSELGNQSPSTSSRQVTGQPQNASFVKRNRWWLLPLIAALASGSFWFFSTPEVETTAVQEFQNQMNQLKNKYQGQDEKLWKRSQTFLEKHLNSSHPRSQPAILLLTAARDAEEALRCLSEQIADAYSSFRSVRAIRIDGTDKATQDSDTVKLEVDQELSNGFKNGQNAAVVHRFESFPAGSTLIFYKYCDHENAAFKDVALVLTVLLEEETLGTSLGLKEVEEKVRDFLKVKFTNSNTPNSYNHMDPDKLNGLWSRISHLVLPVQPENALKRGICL
Sequence of Albumin (Bos taurus) (P02769 whole entry, looked up): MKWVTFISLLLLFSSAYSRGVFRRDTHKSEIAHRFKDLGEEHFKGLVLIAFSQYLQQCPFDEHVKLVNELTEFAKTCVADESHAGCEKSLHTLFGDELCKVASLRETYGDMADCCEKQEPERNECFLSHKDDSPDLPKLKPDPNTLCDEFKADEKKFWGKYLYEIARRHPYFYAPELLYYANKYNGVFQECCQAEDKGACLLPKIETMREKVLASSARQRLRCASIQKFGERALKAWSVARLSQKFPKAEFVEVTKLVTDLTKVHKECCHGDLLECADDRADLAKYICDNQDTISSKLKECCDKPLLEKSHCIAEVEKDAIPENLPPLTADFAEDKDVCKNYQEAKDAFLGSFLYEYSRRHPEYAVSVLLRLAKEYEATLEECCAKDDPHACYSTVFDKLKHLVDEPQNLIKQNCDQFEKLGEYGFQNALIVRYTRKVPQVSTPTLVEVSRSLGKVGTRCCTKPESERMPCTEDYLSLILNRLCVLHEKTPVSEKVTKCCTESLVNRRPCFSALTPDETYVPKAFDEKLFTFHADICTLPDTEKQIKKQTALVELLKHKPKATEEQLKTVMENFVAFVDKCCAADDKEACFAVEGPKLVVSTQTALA

For the compound `C=C(COC)C(=O)CC[C@H](OC(=O)c1cccnc1)c1ccccc1OCCO`, the composite z-score in [1] was 0.862; in experiment [3] it was 0.53; in experiment [4], -0.0382; in experiment [5], -0.689; in experiment [6] it was -0.0479; in experiment [7] it was -0.138. Besides, the composite z-score in experiment [8] was 0.437; in experiment [9], 1.08; in [10], 0.443; with Albumin (Bos taurus), 0.233; in [12], 0.217; in experiment [13], -0.0846. The composite z-score in [14] was determined as 0.286; in [15], 0.765; in [16] it was 0.591; with Sam68 (KHDRBS1), 1.32; in experiment [17], 0.906; in experiment [18], 0.475. For the same compound, in experiment [2], the z-score is -3.13. Moreover, the composite Z-score in [11] is 0.708 (inactive).

Consider `C=CC[C@@]1(C(=O)NCCN2CCOCC2)N=C(c2ccc(OCCCO)cc2)O[C@@H]1c1ccccc1CN=[N+]=[N-]`, for which the composite z-score in experiment [1] is 0.947; in experiment [3] it was -0.325; in experiment [4], 1.42; in [5], 0.555; in experiment [6], -0.154; in experiment [7] it was 0.0822. Moreover, the composite z-score in [8] was 0.104; in experiment [9], 1.77; in experiment [10], 0.604; with Albumin (Bos taurus) it was 0.831; in [12], -0.434; in experiment [13], -0.397. Also, the composite z-score came to 0.556 in [14]; 2.9 in [15]; 0.895 in experiment [16]; 1.2 in the experiment with Sam68 (KHDRBS1); 0.055 in [17]; 0.85 in experiment [18]. Further, the z-score in [2] was -1.74. The composite Z-score in experiment [11] was -0.0095 (inactive).

As to `C=CCOC(=O)[C@H]1[C@@H]2C(=O)O[C@@H](c3ccccc3)[C@@H](c3ccccc3)N2[C@@H](c2ccc(OCCOC(=O)[C@@H]3C[C@@H]4C(=O)NCC(=O)N4[C@@H]3c3ccc(O)cc3)cc2)[C@]12C(=O)Nc1ccc(I)cc12`, the composite z-score in experiment [1] was 1.37; in experiment [3], 1.04; in experiment [4] it was 1.56; in [5], 0.341; in experiment [6] it was -0.0519; in experiment [7], 0.131. Moreover, the composite z-score in experiment [8] was -0.412; in experiment [9], 1.14; in experiment [10] it was 1.52; with Albumin (Bos taurus), 0.733; in [12] it was 0.0435; in [13], -0.0583. For the same compound, the composite z-score in experiment [14] was 0.647; in [15], 1.71; in experiment [16], 0.888; in the experiment on Sam68 (KHDRBS1) it was 1.3; in experiment [17], 1.09; in experiment [18], 1.14. The same compound gave a z-score in [2] of -1.59. In [11], the composite Z-score was 1.05 (inactive).

As for `O=C1OCC=C[C@H]2OC34C=CCN(Cc5ccccc5)C(=O)[C@H]3N(CCCO)C(=O)[C@@H]4[C@@H]12` (stereo not given in full), the composite z-score is 1.22 in experiment [1]; -0.406 in experiment [3]; 1.19 in [4]; 0.918 in [5]; 0.0474 in [6]; 0.63 in [7]. For the same compound, the composite z-score was 0.134 in experiment [8]; 0.627 in experiment [9]; -0.162 in experiment [10]; 0.792 with Albumin (Bos taurus); 0.577 in experiment [12]; 0.0753 in [13]. Besides, the composite z-score in experiment [14] was 0.786; in [15] it was 3.07; in experiment [16] it was 1.08; in the experiment with Sam68 (KHDRBS1) it was 0.89; in experiment [17] it was -0.888; in [18], 0.226. The z-score in [2] was -0.789. The composite Z-score in [11] is 2.97 (inactive).

In the case of `CCCNC(=O)[C@@]1(C)c2ccccc2C(=O)N(C(C)C)[C@H]1c1ccc(CO)cc1`, the composite z-score in experiment [1] was -0.0794; in experiment [3], -1.28; in experiment [4], -0.58; in experiment [5], -0.145; in experiment [6] it was -0.212; in experiment [7], -0.262. In addition, the composite z-score in [8] was -0.0172; in experiment [9] it was -0.109; in experiment [10] it was -0.731; with Albumin (Bos taurus), -0.598; in experiment [12], -0.136; in experiment [13], -0.102. Besides, the composite z-score was 0.673 in experiment [14]; 1.63 in experiment [15]; 0.65 in [16]; -0.347 in the experiment with Sam68 (KHDRBS1); -0.95 in [17]; -1.15 in experiment [18]. Besides, the z-score in experiment [2] is -1.99. In addition, the composite Z-score in experiment [11] is -0.305 (inactive).

`C=CCOC(=O)[C@@H]1[C@H]2C(=O)O[C@H](c3ccccc3)[C@H](c3ccccc3)N2[C@H](c2ccc(OCCOC(=O)[C@H]3C[C@H]4C(=O)N[C@@H](CC(C)C)C(=O)N4[C@H]3c3cccc(OCCO)c3)cc2)[C@@]12C(=O)Nc1ccc(I)cc12`: the composite z-score is 1.44 in [1]; 0.697 in [3]; 0.896 in experiment [4]; 0.163 in [5]; -0.0721 in [6]; 0.337 in experiment [7]. Besides, the composite z-score in [8] was 0.0852; in experiment [9], 0.921; in experiment [10], 2.52; in the experiment with Albumin (Bos taurus), -0.413; in experiment [12], 0.19; in experiment [13], -0.0424. Further, the composite z-score in experiment [14] worked out at 0.35; in experiment [15] it was 1.48; in experiment [16], 0.334; in the experiment with Sam68 (KHDRBS1), 1.29; in experiment [17], 1.04; in experiment [18], 1.14. In experiment [2], this compound had a z-score of -1.34. Further, in [11], the composite Z-score was -0.367 (inactive).
